Test [1] can be described thus: qHTS assay to identify small molecule antagonists of the thyroid receptor (TR) signaling pathway - cell viability counter screen (AID 743064). Also: nearly all actives have a fitted effect of over 50% in size. Also: potency is read from the fitted curve at half-maximal effect. The method in brief: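 Compounds were tested on GH3.TRE-Luc cells in the presence of T3 at 1 nM final. Following 23.5 h at 37 °C, cell viability was quantified by CellTiter-Fluor.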
Test [2] has as its system thyroid hormone receptor (rat, GH3 cells). In words: qHTS assay to identify small molecule agonists of the thyroid receptor (TR) signaling pathway (AID 743066; calls by dose curve).
Test [3] addresses Estrogen receptor (Homo sapiens) (UniProt P03372). In words: qHTS assay to identify small molecule antagonists of the estrogen receptor alpha (ER-alpha) signaling pathway (AID 743069; active = well fitted curve in the direction sought with a large enough effect in the signal ratio in the repeat runs, not every such curve was filed as active; inconclusive = weak or mixed curves, or effect the other way; inactive = no such curve, though single readings can be large or run the other way; the % refers to the signal ratio; also: potency is read from the fitted curve at half-maximal effect). The method, boiled down:
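Screening used a UAS-driven beta-lactamase reporter integrated into HEK293 cells expressing ER-alpha, stimulated with 17beta-estradiol alongside test compounds over 18 hr at 37C; signal came from LiveBLAzer B/G FRET fluorescence.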
In general terms: qHTS replaces the single test concentration by a dilution series.

Test [4] is described as follows: qHTS assay to identify small molecule antagonists of the estrogen receptor alpha (ER-alpha) signaling pathway - cell viability counter screen (AID 743074; calls by dose curve; also: nearly all actives have a fitted effect of over 45% in size; also: potency is read from the fitted curve at half-maximal effect).
Test [5] addresses Estrogen receptor (Homo sapiens) (UniProt P03372). The test can be described thus: qHTS assay to identify small molecule agonists of the estrogen receptor alpha (ER-alpha) signaling pathway (AID 743075; calls by dose curve; also: potency is read from the fitted curve at half-maximal effect).
The target is the same in test [6]. In words: qHTS assay to identify small molecule agonists of the estrogen receptor alpha (ER-alpha) signaling pathway using the BG1 cell line (AID 743079). Also: nearly all actives have a fitted effect of over 20% in size. Also: potency is read from the fitted curve at half-maximal effect.
The nature of test [7]: qHTS assay to identify small molecule antagonists of the estrogen receptor alpha (ER-alpha) signaling pathway using the BG1 cell line (AID 743080; calls by dose curve;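 also: BG1 cells stimulated with 17beta-estradiol alongside compound; nearly all actives have a fitted effect of over 25% in size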; also: potency is read from the fitted curve at half-maximal effect). The method in brief: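 After 5 days in phenol-red-free 10% charcoal-stripped FBS medium, BG1-Luc-4E2 cells were seeded, left 24 h at 37 C, co-treated with compounds and 17beta-estradiol for 21.5 h, then assayed for viability and luciferase.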

Test [8] can be described thus: qHTS assay to identify small molecule antagonists of the estrogen receptor alpha (ER-alpha) signaling pathway using the BG1 cell line - cell viability counter screen (AID 743081).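 Also: compound given together with 17beta-estradiol as the ER stimulus; nearly all actives have a fitted effect of over 45% in size.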 Also: potency is read from the fitted curve at half-maximal effect.
In test [9] the target is Aromatase (Homo sapiens) (UniProt P11511). In words: qHTS assay to identify aromatase inhibitors (AID 743083). Also: nearly all actives have a fitted effect of over 55% in size. Also: potency is read from the fitted curve at half-maximal effect.
Test [10] is described as follows: qHTS assay to identify small molecule antagonists of the thyroid receptor (TR) signaling pathway (AID 743065). Also: nearly all actives have a fitted effect of over 55% in size. Also: potency is read from the fitted curve at half-maximal effect. The method in brief:
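GH3.TRE-Luc rat pituitary cells carrying two TR response elements driving luciferase were plated for 4 h, given compound plus 1 nM T3 (final), and incubated 23.5 h at 37 C. ONE-Glo luminescence measured reporter inhibition; CellTiter-Fluor fluorescence tracked cytotoxicity.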

“And” between values parts separate entries of the source, which are not always exact repeats. Equal values may be shown once. The source holds several records for some structures; these can differ, active in one and inactive in another. The source made the active and inactive calls. Unless noted, calls follow the shape of the dose curve; as a rule, active = well fitted curve in the direction sought with a large enough effect in the repeat runs; inconclusive = weak or mixed curves; inactive = no such curve, though single readings can be large; an effect the other way counts as inactive or inconclusive.

Aromatase (Homo sapiens), sequence (P11511 whole entry, looked up): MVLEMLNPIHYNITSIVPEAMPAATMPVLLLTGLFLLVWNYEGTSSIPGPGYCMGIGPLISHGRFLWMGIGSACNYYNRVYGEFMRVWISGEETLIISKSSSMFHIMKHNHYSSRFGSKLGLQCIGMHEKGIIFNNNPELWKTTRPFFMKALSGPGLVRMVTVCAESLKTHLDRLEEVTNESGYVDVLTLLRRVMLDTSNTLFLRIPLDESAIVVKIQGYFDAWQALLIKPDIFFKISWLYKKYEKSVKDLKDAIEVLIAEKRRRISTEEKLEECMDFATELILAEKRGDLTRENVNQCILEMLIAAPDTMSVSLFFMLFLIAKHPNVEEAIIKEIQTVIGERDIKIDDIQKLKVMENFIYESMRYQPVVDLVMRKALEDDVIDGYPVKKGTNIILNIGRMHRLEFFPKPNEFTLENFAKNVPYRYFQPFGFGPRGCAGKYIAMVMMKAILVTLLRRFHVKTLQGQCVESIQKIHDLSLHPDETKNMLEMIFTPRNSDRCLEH
Estrogen receptor (Homo sapiens), sequence (P03372 whole entry, looked up): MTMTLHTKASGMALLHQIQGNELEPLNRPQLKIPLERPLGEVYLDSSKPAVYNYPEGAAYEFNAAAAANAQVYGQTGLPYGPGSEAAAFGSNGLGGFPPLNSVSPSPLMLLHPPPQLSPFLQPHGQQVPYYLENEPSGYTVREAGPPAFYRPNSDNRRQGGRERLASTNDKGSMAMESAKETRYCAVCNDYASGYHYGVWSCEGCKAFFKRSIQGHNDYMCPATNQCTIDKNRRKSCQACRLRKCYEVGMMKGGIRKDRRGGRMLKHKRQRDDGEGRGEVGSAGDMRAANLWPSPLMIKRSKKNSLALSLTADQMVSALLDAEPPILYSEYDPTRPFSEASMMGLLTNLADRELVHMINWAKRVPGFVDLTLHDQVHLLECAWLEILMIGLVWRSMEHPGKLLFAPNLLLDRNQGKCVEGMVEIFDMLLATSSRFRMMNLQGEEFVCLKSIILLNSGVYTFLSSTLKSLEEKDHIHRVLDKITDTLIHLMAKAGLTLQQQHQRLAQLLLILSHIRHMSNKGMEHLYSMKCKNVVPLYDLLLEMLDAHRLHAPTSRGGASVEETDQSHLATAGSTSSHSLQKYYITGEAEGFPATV

Take `CC1=CC2C3CC(C=C3C)C2C1` (stereo not given): the Potency entry in test [1], in test [2], in test [3], in test [4], in test [5] and in test [6] was “inactive” in each case. The Potency result in [7], in test [8] and in [9] was “inactive” throughout.
For `CCCCCCCCCCCO`, the Potency entry in test [1] was “inactive and 30.6 µM (active)”; in test [9], “inactive and 27.3 µM (active)”. Besides, the Potency entry in test [2], in test [3], in test [4], in test [5], in test [6] and in [7] was “inactive” throughout. The Potency entry in [8] was “inactive”.
Regarding `O=S(=O)(O)c1ccc(O)cc1`, the Potency result in test [1], in test [2], in test [3], in test [4], in test [5] and in [6] was “inactive” throughout. Further, the Potency entry in test [7], in [8] and in test [9] was “inactive” in each case.
`CC(C)OB(OC(C)C)OC(C)C`: the Potency entry in [1], in test [2], in test [3], in test [4], in test [5] and in test [6] was “inactive” in each case. For the same molecule, the Potency result in test [7], in test [8] and in test [9] was “inactive” throughout.
For `NC=O`, the Potency entry in test [1], in [10], in test [2], in [8] and in [9] was “inactive” in each case.
For `CC(C(=O)O)c1cccc(C(=O)c2ccccc2)c1` (stereo not given), the Potency entry in [1], in [2], in test [3], in [4], in [5] and in test [6] was “inactive” in each case. In addition, the Potency result in test [7], in [8] and in test [9] was “inactive” throughout.
As to `CC(C)=CCCC(C)CCO` (stereo not given), the Potency result in test [1], in test [2], in test [3], in test [4], in [5] and in test [6] was “inactive” throughout. Besides, the Potency result in test [7], in [8] and in test [9] was “inactive” throughout.
For the molecule `c1ccc2sc(SSN3CCOCC3)nc2c1`, the Potency is 15.3 µM (active) and 24.3 µM (active) in test [1]; 5.44 µM (active) in test [9]. Also, the Potency entry in [2], in test [3], in [4], in test [5], in test [6] and in test [7] was “inactive” in each case. In test [8], the Potency entry was “inactive”.
For the molecule `c1ccncc1`, the Potency entry in [1], in [2], in test [3], in test [4], in test [5] and in test [6] was “inactive” throughout. Moreover, the Potency result in test [7], in [8] and in test [9] was “inactive” throughout.
Consider `COc1cc([C@@H]2c3cc4c(cc3[C@H](O)[C@H]3COC(=O)[C@H]23)OCO4)cc(OC)c1OC`, for which the Potency in test [1] is 43.2 nM (active); in test [10] it was 29.8 nM (active) and 24.3 nM (active). For the same molecule, the Potency result in test [2], in test [8] and in test [9] was “inactive” throughout.
For the molecule `Nc1ccc(S(=O)(=O)Nc2cnc3ccccc3n2)cc1`, the Potency entry in test [1], in test [10], in test [2], in test [4], in test [8] and in [9] was “inactive” in each case.
Turning to `C[C@]12CCC(=O)C=C1CC[C@@H]1[C@@H]2C(=O)C[C@@]2(C)[C@H]1CC[C@]2(O)C(=O)CO`, the Potency result in test [1], in test [2], in test [3], in [4], in test [5] and in [6] was “inactive” throughout. Besides, the Potency entry in test [7], in test [8] and in test [9] was “inactive” throughout.
Turning to `C[C@]12CC[C@H]3[C@@H](CCC4=CC(=O)CC[C@@]43C)[C@@H]1CC[C@@H]2C(=O)CO`, the Potency result in test [1], in [2], in test [4], in test [5], in test [7] and in test [8] was “inactive” each time. Further, the Potency entry in test [9] is “inactive”. In test [6], the Potency is 7.7 µM (active).
For the molecule `CCC(C)c1ccccc1O` (stereo not given), the Potency entry in [1], in test [2], in test [8] and in test [9] was “inactive” in each case.
On to `O=c1oc(=O)c2cc3c(=O)oc(=O)c3cc12`, for which the Potency entry in [1], in test [2], in test [4], in [8] and in test [9] was “inactive” in each case.
Turning to `Clc1nc(Cl)c(Cl)c(Cl)c1Cl`, the Potency entry in test [1], in test [2], in test [4], in [8] and in test [9] was “inactive” throughout.
On to `CC(C)(C)NC(=O)[C@H]1CC[C@H]2[C@@H]3CC[C@H]4NC(=O)C=C[C@]4(C)[C@H]3CC[C@]12C`, for which the Potency result in test [1], in test [3], in test [4], in test [5], in test [6] and in test [7] was “inactive” in each case. The Potency result in test [8] and in test [9] was “inactive” throughout.
With `O=C(c1ccc(OCCN2CCCCC2)cc1)c1c(-c2ccc(O)cc2)sc2cc(O)ccc12`, the Potency was 6.68 µM (active) and 4.33 µM (active) and 6.11 µM (active) in [1]; 23.9 µM (active) and 49 µM (active) and 54.9 µM (active) in test [4]; 8.41 µM (active) and 10.9 µM (active) and 13.7 µM (active) in [8]; 11.9 nM (active) and 3.9 nM (active) and 4.3 nM (active) in [9]. Further, the Potency entry in test [2] is “inactive”.
As for `Nc1ccc(Nc2ccccc2)cc1`, the Potency in test [1] is 60.4 µM (active) and 30.6 µM (active) and 34.4 µM (active). For the same molecule, the Potency entry in test [4], in [5], in test [6], in test [7], in test [8] and in test [9] was “inactive” throughout.
Regarding `CCCCC(CC)COCC1CO1` (stereo not given), the Potency entry in test [10], in test [2], in test [3], in test [4], in test [5] and in [6] was “inactive” throughout. Further, the Potency result in test [7], in test [8] and in [9] was “inactive” throughout.
Consider `CCCCC/C=C/C=C/C=O`, for which the Potency result in test [2], in test [4], in test [8] and in test [9] was “inactive” each time.
Turning to `CCCCc1oc2ccccc2c1C(=O)c1cc(I)c(OCCN(CC)CC)c(I)c1`, the Potency was 13.3 µM (active) and 26.6 µM (active) and 21.9 µM (active) in [1]; “inactive and 43.6 µM (active)” in test [9]. In addition, the Potency result in test [3], in test [5], in test [6], in [7] and in test [8] was “inactive” in each case.
`CCC(C)CO` (stereo not given): the Potency result in test [2], in test [3], in [4], in test [5], in [6] and in [7] was “inactive” throughout. In addition, the Potency result in [8] and in [9] was “inactive” in each case.
For `O=C(Nc1ccc([N+](=O)[O-])cc1Cl)c1cc(Cl)ccc1O`, the Potency result in test [3], in test [5] and in test [8] was “inactive” each time. The Potency in test [7] was 0.841 µM (active); in test [9], “inactive and 1.93 µM (active)”.
For `C#C[C@]1(O)CC[C@H]2[C@@H]3CCC4=Cc5oncc5C[C@]4(C)[C@H]3CC[C@@]21C`, the Potency result in test [1] was “inactive and 61.1 µM (active)”; in test [3], 49 µM [inconclusive] (active); in test [5] it was 3.38 µM [inconclusive] (active) and 6.17 µM [activator] (active); in [6] it was 668 nM (active) and 969 nM (active); in test [7], “inactive and 61.1 µM (active)”. Moreover, the Potency result in [4], in test [8] and in test [9] was “inactive” throughout.

These data come from PubChem BioAssay (Tox21).
